UHRF1 binding: UHRF1 methylated DNA binding inhibitors, primary screen, counter-screen for MBD2 inhibitor project, biochemical, TR-FRET, human UHRF1, single concentration | UHRF1 binding to methylated oligo | inhibition, % at 4.4 µM | E3 ubiquitin-protein ligase UHRF1 (Homo sapiens), Q96T88 | AID 687016, 2013 | 370,000 tested, 0.75% active; in the data active = inhibition above about 21%;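 note: UHRF1 SRA domain binding a hemimethylated CpG hairpin DNA probe; 0% = median of test compound wells and 100% = reference inhibitor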
Target sequence (Q96T88 whole entry, looked up, the tested form may be a part): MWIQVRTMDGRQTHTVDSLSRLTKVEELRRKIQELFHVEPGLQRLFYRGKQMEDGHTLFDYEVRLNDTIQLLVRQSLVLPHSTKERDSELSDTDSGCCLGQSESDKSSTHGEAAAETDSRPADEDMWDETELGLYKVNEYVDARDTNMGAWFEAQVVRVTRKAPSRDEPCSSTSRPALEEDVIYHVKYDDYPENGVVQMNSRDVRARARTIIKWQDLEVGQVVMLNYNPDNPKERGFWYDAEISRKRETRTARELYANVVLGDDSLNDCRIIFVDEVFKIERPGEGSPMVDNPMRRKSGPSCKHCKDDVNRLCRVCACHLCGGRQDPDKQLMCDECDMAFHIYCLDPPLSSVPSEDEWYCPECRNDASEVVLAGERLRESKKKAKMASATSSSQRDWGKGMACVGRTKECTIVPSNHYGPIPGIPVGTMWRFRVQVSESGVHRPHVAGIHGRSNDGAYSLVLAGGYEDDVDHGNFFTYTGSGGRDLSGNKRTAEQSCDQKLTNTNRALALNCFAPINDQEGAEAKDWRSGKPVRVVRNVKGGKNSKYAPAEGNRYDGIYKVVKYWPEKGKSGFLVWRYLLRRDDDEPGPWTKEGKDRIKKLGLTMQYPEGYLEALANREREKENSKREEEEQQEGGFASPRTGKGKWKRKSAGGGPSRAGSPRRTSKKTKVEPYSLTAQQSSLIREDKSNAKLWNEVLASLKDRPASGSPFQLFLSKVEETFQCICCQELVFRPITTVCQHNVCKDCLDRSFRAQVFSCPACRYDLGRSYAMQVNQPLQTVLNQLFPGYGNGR
PRMT1 inh: PRMT1 methyltransferase inhibitors, primary screen, biochemical, fluorescence polarization. Protein arginine N-methyltransferase 1 (Homo sapiens), Q99873. recombinant PRMT1, activity-based probe fluorescence polarization. inhibition, % at 2.79 µM. 370,000 tested, 1.3% active;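 active = inhibition above about 21% made by adding two undisclosed values, limit read from the data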
LEDGF integ inh: blockers of LEDGF/p75-dependent integrase strand transfer – biochemical, TR-FRET, high throughput, primary screen. HIV-1 integrase (with human LEDGF/p75). 370,000 tested, 0.64% active. TR-FRET IN-LEDGF/p75 DNA integration, Eu/Cy5. inhibition, % at 3.7 µM;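 active = inhibition above the screen-wide mean plus 3 SD, cut at about 13% in these data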;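 note: signal is the Cy5 over europium emission ratio at 671 and 618 nm; 0% = plate median of compound wells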
MBD2 inh: inhibitors of MBD2 binding to methylated DNA, primary screen, biochemical, TR-FRET, DNA-binding domain, human; Methyl-CpG-binding domain protein 2 (Homo sapiens), Q9UBB5; MBD2 binding to methylated oligonucleotide; inhibition, % at 4.4 µM; 370,000 tested, 0.31% active; AID 686964, 2013; in the data active = inhibition above about 13%
Starred values were filed as active, the others as inactive. Compounds with a hit are over-represented: about 2.5% of the library has one in this group of screens.

How did O=C1CC(N2CCN(c3ccc(Cl)cc3)CC2)C(=O)N1c1ccccc1 (stereo not given) do in these assays?
UHRF1 binding: 3; PRMT1 inh: 11; LEDGF integ inh: 5; MBD2 inh: 7

Results for CCN(CC(=O)Nc1ccc(OC)cc1)C(=O)c1ccc(NS(=O)(=O)c2ccc(C(C)=O)cc2)cc1 ?
UHRF1 binding: 23*; PRMT1 inh: 3; LEDGF integ inh: -4; MBD2 inh: 3

What do the screens show for `COc1ccc(-c2nc(-c3ccccn3)ncc2S(C)(=O)=O)cc1`?
UHRF1 binding: -1; PRMT1 inh: -2; LEDGF integ inh: 4; MBD2 inh: 3

How did S=C(Nc1ccc(Cl)cc1)OC1CCC12CCC(c1ccccc1)CC2 (stereo not given) do in these assays?
UHRF1 binding: -2; PRMT1 inh: -8; LEDGF integ inh: 1; MBD2 inh: -3

Results for Cc1c(C(=O)Nc2ccc(F)cc2)cn2c(nc3ccccc32)c1C#N ?
UHRF1 binding: 0; PRMT1 inh: -3; LEDGF integ inh: 2; MBD2 inh: -5

What do the screens show for `CN1C(=O)[C@H]2[C@@H](c3ccc(C(F)(F)F)cc3)N[C@]3(CCCN(Cc4cccn4C)C3=O)[C@H]2C1=O`?
UHRF1 binding: -2; PRMT1 inh: 2; LEDGF integ inh: 4; MBD2 inh: -5

How did O=C1CCCCCC(=O)[C@H](O)C[C@H](c2ccccc2)O1 do in these assays?
UHRF1 binding: 0; PRMT1 inh: -1; LEDGF integ inh: -1; MBD2 inh: -4

Results for COc1ccc(NC(=S)NNc2ccc([N+](=O)[O-])cc2S(=O)(=O)Nc2ccc(C)cc2C)cc1 ?
UHRF1 binding: 0; PRMT1 inh: 24*; LEDGF integ inh: -2; MBD2 inh: -2

What do the screens show for `COc1ccc(NC(=O)CSc2nnc(-c3ccco3)n2N)cc1Cl`?
UHRF1 binding: 22*; PRMT1 inh: 4; LEDGF integ inh: -1; MBD2 inh: -1

What do the screens show for `Cc1onc(-c2c(F)cccc2Cl)c1C(=O)c1ccc(F)cc1`?
UHRF1 binding: 73*; PRMT1 inh: -2; LEDGF integ inh: 1; MBD2 inh: -4

Results for Oc1cccc(/C=N/Nc2ccc(Cl)nn2)c1 ?
UHRF1 binding: -3; PRMT1 inh: 0; LEDGF integ inh: 1; MBD2 inh: 4

What do the screens show for `CCOC(=O)c1cc2n(c1/N=C/N(C)C)-c1ccccc1C2=O`?
UHRF1 binding: 0; PRMT1 inh: 23*; LEDGF integ inh: 0; MBD2 inh: -3

Results for COc1ccc([C@H]2CC(=O)C=C(c3ccc(C)c(F)c3)C2)cc1 ?
UHRF1 binding: -1; PRMT1 inh: -1; LEDGF integ inh: 0; MBD2 inh: 2

How did O=C(Nc1ccc(OC(F)F)cc1)c1ncc(Cl)c(Cl)c1Cl do in these assays?
UHRF1 binding: 24*; PRMT1 inh: 1; LEDGF integ inh: -5; MBD2 inh: 13

Results for O=C(NCCN1CCCCC1)Nc1ccc(F)cc1F ?
UHRF1 binding: 23*; PRMT1 inh: -1; LEDGF integ inh: -5; MBD2 inh: -4

What do the screens show for `COc1ccc(Cc2nnc(SCC(=O)Nc3ccc(N4CCOCC4)cc3)n2C)cc1`?
UHRF1 binding: 1; PRMT1 inh: 0; LEDGF integ inh: 0; MBD2 inh: 3

How did CCN(CCCc1ccccc1)CCCc1ccccc1 do in these assays?
UHRF1 binding: 1; PRMT1 inh: -7; LEDGF integ inh: 1; MBD2 inh: -3

Results for CN1N=C(c2ccc(Cl)cc2)CC(c2ccc(Cl)cc2)C1=O (stereo not given) ?
UHRF1 binding: 22*; PRMT1 inh: -4; LEDGF integ inh: 1; MBD2 inh: 7

How did C/C=C(\C)C(=O)Nc1cccc(C2=NOC3(C2)C[C@@H](C(N)=O)N(C(=O)c2ccccc2C(=O)c2ccccc2)C3)c1 (stereo not given in full) do in these assays?
UHRF1 binding: -1; PRMT1 inh: 0; LEDGF integ inh: 0; MBD2 inh: 4

What do the screens show for `Cc1ccc(C)c(N(CC(=O)NC(C)(C)C)C(=O)CNC(=O)c2cccs2)c1`?
UHRF1 binding: -1; PRMT1 inh: -3; LEDGF integ inh: -2; MBD2 inh: 0
